Source: PubChem BioAssay (NCATS)
Results filed as inconclusive are left out. Entries that show only a call come without a potency. Unmarked numbers belong to inactive results. Active and inactive are the calls of the source. Calls follow the shape of the full dose curve. Peptide text beside a SMILES is read from it.

Each compound was assayed against Nucleoprotein (Lymphocytic choriomeningitis virus (strain Armstrong)) (UniProt P09992) (assay: qHTS for Inhibitors of the Functional Ribonucleoprotein Complex (vRNP) of Lymphocytic Choriomeningitis Arenaviruses (LCMV): LCMV Primary Screen - GLuc reporter signal (AID 1347086; also: nearly all actives have a fitted effect of over 70% in size)). Settings: LCMV minigenome vRNP cell assay, Gaussia luciferase reporter; series mostly up to 57.5 µM.
Sequence of Nucleoprotein (Lymphocytic choriomeningitis virus (strain Armstrong)) (P09992 whole entry, looked up): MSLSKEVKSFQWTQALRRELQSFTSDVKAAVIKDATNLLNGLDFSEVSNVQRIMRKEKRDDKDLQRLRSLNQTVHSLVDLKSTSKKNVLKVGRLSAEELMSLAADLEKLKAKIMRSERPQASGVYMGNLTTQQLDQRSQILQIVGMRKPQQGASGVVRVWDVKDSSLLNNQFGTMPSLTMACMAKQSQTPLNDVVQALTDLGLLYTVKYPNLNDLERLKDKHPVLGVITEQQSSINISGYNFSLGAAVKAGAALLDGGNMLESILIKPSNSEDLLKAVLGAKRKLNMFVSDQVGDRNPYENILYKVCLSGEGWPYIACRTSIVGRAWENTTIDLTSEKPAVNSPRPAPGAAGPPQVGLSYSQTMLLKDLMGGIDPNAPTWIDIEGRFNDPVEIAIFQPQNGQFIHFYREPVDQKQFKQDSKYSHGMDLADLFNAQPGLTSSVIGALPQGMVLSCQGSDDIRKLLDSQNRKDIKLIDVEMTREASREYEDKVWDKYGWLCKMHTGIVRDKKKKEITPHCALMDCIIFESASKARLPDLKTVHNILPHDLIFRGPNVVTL

SMILES	Potency	activity change, negative = inhibition
CC(CC(C#N)(c1ccccc1)C(C)C)N(C)C (stereo not given)	inactive	
Cn1c(=O)c2[nH]c(Br)nc2n(C)c1=O	inactive	
CC(C)NNC(=O)c1ccncc1	inactive	
C#C[C@]1(O)CC[C@H]2[C@@H]3CCc4cc(OC5CCCC5)ccc4[C@H]3CC[C@@]21C	inactive	
CC(C)=CCC/C(C)=C/CC/C(C)=C/CCC(=O)OC/C=C(\C)CCC=C(C)C	inactive	
Cc1cccc(C)c1NC(=O)c1cc(S(N)(=O)=O)c(Cl)cc1O	inactive	
O=C(O)CNC(=O)c1ccccc1	inactive	
CC(C)CCCC(C)NCCC(C)C (stereo not given)	inactive	
C[C@H]1O[C@@H](n2cc(F)c(=O)[nH]c2=O)[C@H](O)[C@@H]1O	inactive	
Cn1c(=O)c2c(ncn2CCO)n(C)c1=O	inactive	
C=CCc1ccc(O)c(OC)c1	inactive	
O=C1OC2(c3ccccc31)c1cc(Br)c(O)c(Br)c1Oc1c2cc(Br)c(O)c1Br	inactive	
Cc1cc(CC(=O)O)c(C)n1-c1ccc(Cl)cc1	inactive	
CC(=O)NO	inactive	
CC=CC1=C(C(=O)O)N2C(=O)[C@H](NC(=O)[C@H](N)c3ccc(O)cc3)[C@@H]2SC1	inactive	
C[C@]12C=CC(=O)C=C1[C@@H](F)C[C@@H]1[C@@H]2[C@@H](O)C[C@@]2(C)[C@H]1CC[C@]2(O)C(=O)CO	inactive	
NS(=O)(=O)c1ccc(NC(=O)CCC(=O)O)cc1	inactive	
CO[C@@H]1[C@@H](OC(N)=O)[C@@H](O)[C@H](Oc2ccc3c(O)c(NC(=O)c4ccc(O)c(CC=C(C)C)c4)c(=O)oc3c2C)OC1(C)C	inactive	
CCOC(=O)O[C@]1(C(=O)OCCl)CC[C@H]2[C@@H]3CCC4=CC(=O)C=C[C@]4(C)[C@H]3[C@@H](O)C[C@@]21C	inactive	
CC(=O)Nc1ccc(CC(=O)O)cc1	inactive	

SMILES	Potency	activity change, negative = inhibition
COc1cc2c(Nc3ccc(Br)cc3F)ncnc2cc1OCC1CCN(C)CC1	inactive	
COc1ccc(S(=O)(=O)Nc2nnc(CC(C)C)s2)cc1	inactive	
CCCCCCCN(CC)CCCC(O)c1ccc(NS(C)(=O)=O)cc1 (stereo not given)	inactive	
CC(C)C(=O)c1c(C(C)C)nn2ccccc12	inactive	
O=C(O)CN(CCN(CC(=O)O)CC(=O)O)CCN(CC(=O)O)CC(=O)O	inactive	
Cc1cc(NS(=O)(=O)c2ccc(N)cc2)nc(C)n1	inactive	
c1ccc2c(c1)CCCC2C1=NCCN1 (stereo not given)	inactive	
C[C@@H]1CCC[C@H](C)N1	inactive	
CC(C)(C)C(=O)Oc1ccc(S(=O)(=O)Nc2ccccc2C(=O)NCC(=O)O)cc1	inactive	
CC(=O)OCC(=O)[C@@]1(O)[C@H](OC(C)=O)C[C@H]2[C@@H]3CCC4=CC(=O)C=C[C@]4(C)[C@@]3(F)[C@@H](O)C[C@@]21C	inactive	
Cc1noc(NS(=O)(=O)c2ccc(N)cc2)c1C	inactive	
CN1C(C)(C)CCCC1(C)C	inactive	
O=c1[nH]c(=O)n([C@H]2C[C@H](O)[C@@H](CO)O2)cc1Br	inactive	
O=C(O)Cc1cccc(-c2cc(CCCCCCc3ccc(O[C@H]4O[C@H](CO)[C@@H](O)[C@H](O)[C@@H]4O)c(-c4cccc(CC(=O)O)c4)c3)ccc2O[C@H]2O[C@H](CO)[C@@H](O)[C@H](O)[C@@H]2O)c1		2.06% [at 0.757 µM]
Cc1[nH]cnc1-c1ccc(Cl)cc1	inactive	
CC(NN)c1ccccc1 (stereo not given)	inactive	
CC(=O)N(c1onc(C)c1C)S(=O)(=O)c1ccc(N)cc1	inactive	
CC(=O)N[C@@H](CCC(=O)O)C(=O)O	inactive	
CCNC(=O)[C@@H]1CCCN1C(=O)[C@H](CCCN=C(N)N)NC(=O)[C@H](CC(C)C)NC(=O)CNC(=O)[C@H](Cc1ccc(O)cc1)NC(=O)[C@H](CO)NC(=O)[C@H](Cc1c[nH]c2ccccc12)NC(=O)[C@H](Cc1cnc[nH]1)NC(=O)[C@@H]1CCC(=O)N1 (HELM PEPTIDE1{[Glp].H.W.S.Y.G.L.R.P.[CCN[*:1]]}$$$$V2.0)	inactive	
COC(=O)c1cccnc1	inactive	
